Screen size: about 48,000 compounds; about 13,000 (27%) showed an effect of 50% or more. The list shows a part of the results.
The compounds below were run on Wolbachia pipientis (assay: Anti-Wolbachia Cell-Based Screen). Settings: 5 µM.
Format: functional
Set-up: scale not given: in the data most compounds retested in dose-response had high values
In the case of `CN(C)C(=O)N1CCN(C(=O)Nc2nc(-c3ccccc3)ns2)CC1`, the “Percent Effect” value is reported as -9.811%. With `CCN1CC(C(=O)N(C)Cc2ccon2)CC1=O` (stereo not drawn) the “Percent Effect” value was 8.13%. `Cc1cnn(CCNCC(=O)NCc2ccccc2)c1` was tested, and the “Percent Effect” value was 3.726%. In the case of `CCOCCN1CCN(Cc2nnc(C3CC3)o2)CC1`, the “Percent Effect” value is reported as -12.93%. With `CC1(C)CN(C(=O)c2cnc(-c3ccccn3)nc2)CC[C@]1(C)O` the “Percent Effect” value was -14.16%. In the case of `N#Cc1cc(NS(=O)(=O)c2cc(C(=O)O)cc(Cl)c2Cl)ccc1F`, the “Percent Effect” value is reported as 118.7%. `N#Cc1cc(F)ccc1CN1CCCCC1Cn1cncn1` (stereo not drawn) was tested, and the “Percent Effect” value was 7.796%. In the case of `Cc1nnc(CN2CCC3(CCC(=O)N(C4CC4)C3)CC2)o1`, the “Percent Effect” value is reported as 3.003%. With `COc1ccccc1CN(CCCn1ccnc1)CC1CCOC1.O=C(O)CC(O)(CC(=O)O)C(=O)O` (stereo not drawn) the “Percent Effect” value was 173.3%. `CCC(=O)Nc1cccc(C(=O)NCCC2=CSC3=NCCCN23)c1` was tested, and the “Percent Effect” value was 108.7%. In the case of `O=C1N[C@@H]2CCN(C(=O)C3CC3)[C@@H]2C(=O)N1c1ccc(F)cc1`, the “Percent Effect” value is reported as -5.922%. In the case of `CCN(C)C[C@@H]1CN(S(=O)(=O)c2ccc(OC)cc2)C[C@@H]1CO`, the “Percent Effect” value is reported as 9.662%. `CC(=O)NC[C@]1(O)CCN(C(=O)c2ccc3c(c2)CCC3)C[C@H]1O` was tested, and the “Percent Effect” value was 101.7%. With `CCc1csc(NC(=O)NCc2ccccn2)n1` the “Percent Effect” value was -8.56%. `Cc1cnn(CC(C)NCC(=O)Nc2ccc(Cl)cn2)c1` (stereo not drawn) was tested, and the “Percent Effect” value was -4.944%. `COCCN(C)c1ccc(NCc2ccsc2)nc1` was tested, and the “Percent Effect” value was -10.25%. In the case of `CCCN1CCC(CC(=O)NCc2cc(C)nn2C)CC1`, the “Percent Effect” value is reported as -10.83%. In the case of `COc1ccc2cc(C3CN(C(=O)C4CCOCC4)CCO3)ccc2c1` (stereo not drawn), the “Percent Effect” value is reported as -17.44%. `CCn1c(CN2CCCC2)nnc1C1CCN(Cc2ccncc2)CC1` was tested, and the “Percent Effect” value was -5.506%. For `Cc1cc(C)n(C2CCN(Cc3c(-c4cc(C)on4)nn(C)c3Cl)C2)n1` (stereo not drawn), the “Percent Effect” value was 0.03188%. With `CCCc1nc(C)cc(NCc2ccc(S(N)(=O)=O)cc2)n1` the “Percent Effect” value was 98.3%. In the case of `CSC1=Nc2c(cnn2-c2ccccc2)C2=NCCCN12`, the “Percent Effect” value is reported as 110.4%. For `O=c1n(CCNCc2cccc3ccccc23)nc2ccccn12`, the “Percent Effect” value was 89.88%. `Cc1cnc(N2CCOC3(CCCN(c4ncccn4)C3)C2)nc1` (stereo not drawn) was tested, and the “Percent Effect” value was -13.37%. For `O=C1N(c2ccc(Cl)cc2)Cc2nc(=O)[nH]n21`, the “Percent Effect” value was -10.7%. With `CN(Cc1ccccc1NCc1cccnc1)C(=O)c1cccs1` the “Percent Effect” value was 7.108%. For `CC(C(=O)Nc1ncccn1)N1CCc2[nH]nc(C(F)(F)F)c2C1` (stereo not drawn), the “Percent Effect” value was -12.45%. With `Cc1cccc(CN2CCCC(c3nccs3)C2)n1` (stereo not drawn) the “Percent Effect” value was 160.1%. In the case of `COCc1cc(CC2(NC3CCCCC3)COC2)no1`, the “Percent Effect” value is reported as 18.94%. With `CC(=O)NCC(=O)N1CC[C@H](OCC2CC2)[C@@H]1Cc1cccnc1.O=C(O)C(F)(F)F` the “Percent Effect” value was -17.55%. For `CN1CC2(CCCN(Cc3ccc(Oc4ccccc4)cc3)C2)OC1=O` (stereo not drawn), the “Percent Effect” value was 64.08%. With `Cc1ccn(-c2ccccc2NCc2cccnc2)n1` the “Percent Effect” value was -3.836%. For `Cc1cccnc1C(Cc1ccsc1)NC(=O)Cn1cccnc1=O` (stereo not drawn), the “Percent Effect” value was 151.6%. With `CC(C)(C)n1ncc2c(=O)[nH]c(NC3CC=CC3)nc21` the “Percent Effect” value was 3.92%. In the case of `Cc1noc(CN(Cc2ccc3c(c2)OCO3)Cc2ccc(C)o2)n1`, the “Percent Effect” value is reported as 1.784%. For `O=C1OCCN1CCN1CCCN(Cc2ccccc2F)CC1`, the “Percent Effect” value was 0.37%. In the case of `CN(C)CCN(C)C1CCN(C(C(=O)O)c2ccc(F)c(Cl)c2)CC1` (stereo not drawn), the “Percent Effect” value is reported as 97.08%. With `O=S(=O)(C1CC1)N1CC[C@H](OCC2CC2)[C@@H]1Cc1ccncc1` the “Percent Effect” value was -12.77%. For `COc1cccc(N2CCC(N3CCOC(C(F)(F)F)C3)CC2)c1` (stereo not drawn), the “Percent Effect” value was 11%. In the case of `Cc1noc2nc(C3CCN(Cc4ccccn4)CC3)cc(C(F)F)c12`, the “Percent Effect” value is reported as 126.2%. With `CCc1nccn1C1CCCN(C(=O)CCCc2ccccn2)C1` (stereo not drawn) the “Percent Effect” value was 115.4%. `CCOCCC(=O)Nc1cc(C(N)=O)ccc1N1CCCC(C)C1` (stereo not drawn) was tested, and the “Percent Effect” value was -3.919%. With `Cc1cc(NCc2csc(-c3ccco3)n2)ccc1C(N)=O` the “Percent Effect” value was -17.43%. With `Cl.c1nc(CCC2CCCCN2)cc(N2CCCC2)n1` (stereo not drawn) the “Percent Effect” value was 95.63%. For `CN1CCOCC12CCN(Cc1nccs1)CC2`, the “Percent Effect” value was 7.326%. `CC(C)CCC(=O)N1CCN(C(=O)c2ccc(-n3cccn3)cc2)CC1` was tested, and the “Percent Effect” value was -3.976%. In the case of `Cc1nc(C2CCCN2C(=O)CNS(C)(=O)=O)no1` (stereo not drawn), the “Percent Effect” value is reported as -1.869%. With `CS(=O)(=O)NC[C@@H]1OC[C@H]2CN(C(=O)c3ccccn3)CC[C@H]21.O=C(O)C(F)(F)F` the “Percent Effect” value was -10.63%. For `Cn1ccnc1C1CCCN(C(=O)c2ccc3nccnc3c2)C1` (stereo not drawn), the “Percent Effect” value was 95.06%. With `CC(CNC(=O)N1CCS(=O)(=O)CC1)Cc1cccs1` (stereo not drawn) the “Percent Effect” value was 21.62%. For `CCOc1ccnc(N2CCN(C(=O)CCc3cnn(C)c3)CC2)n1`, the “Percent Effect” value was -13.21%. With `Cc1ccc(C)c(OCc2cc(C(=O)N(C)CC(O)CO)no2)c1` (stereo not drawn) the “Percent Effect” value was -202.7%. `CC(C)(C)OC(=O)NCC(=O)NCc1ccc(Cl)s1` was tested, and the “Percent Effect” value was 16.63%. For `O=C(C1CCCO1)N1CCC2(CC1)COCCN(Cc1ccncc1)C2.O=C(O)C(F)(F)F.O=C(O)C(F)(F)F` (stereo not drawn), the “Percent Effect” value was -9.895%. For `COc1ccc(C(=O)NCC(c2cccn2C)N2CCN(C)CC2)cc1` (stereo not drawn), the “Percent Effect” value was 104.9%. In the case of `CCn1c(C)nnc1CN(C)C1CCN(Cc2ccccn2)C1` (stereo not drawn), the “Percent Effect” value is reported as 15.92%. In the case of `O=C1CC(C(=O)NCc2ccccc2Oc2ccccc2F)CCN1` (stereo not drawn), the “Percent Effect” value is reported as 91.68%. With `CC(C)Cc1nc(CN(C)CCOc2ccc(F)cc2)no1` the “Percent Effect” value was 5.016%. `O=C(CCC(=O)c1ccccc1)NC1(C(=O)NCC2CC2)CCCC1` was tested, and the “Percent Effect” value was -11.29%. In the case of `CS(=O)(=O)NC1CCc2[nH]c(=O)ccc2C1` (stereo not drawn), the “Percent Effect” value is reported as 99.95%. In the case of `CCCn1[nH]cc/c1=N\C(=O)CN1CCCC1c1cccn1C` (stereo not drawn), the “Percent Effect” value is reported as -13.94%. `CC(Cn1ccnc1)NC(=O)N(C)Cc1ccco1` (stereo not drawn) was tested, and the “Percent Effect” value was 7.542%. In the case of `C[C@@H]1CN(C2CCN(Cc3cnc(-c4cccs4)nc3)CC2)C[C@H](C)O1`, the “Percent Effect” value is reported as -8.003%. With `CC(C)C(NC(=O)c1ccc(=O)[nH]c1)c1nnc2n1CCNCC2` (stereo not drawn) the “Percent Effect” value was 5.765%. `COc1ncc(NS(=O)(=O)c2cccc(C)c2)c(OC)n1` was tested, and the “Percent Effect” value was 20.6%. In the case of `Cc1cc(N[C@@H](CO)c2ccccc2)n2nc(C)c(C)c2n1`, the “Percent Effect” value is reported as -10.16%. For `O=C(Nc1cc2c(cc1Br)OCCO2)NC1CCS(=O)(=O)C1` (stereo not drawn), the “Percent Effect” value was -24.26%. With `CN(CC(=O)N1CCCC1c1ccccn1)Cc1ccccc1` (stereo not drawn) the “Percent Effect” value was -5.131%. `CN1CC2(CCN(C(=O)c3cccnc3)CC2)c2cccc(F)c21.Cl` was tested, and the “Percent Effect” value was 104.8%. With `Cc1nn(C)c2nc(N(Cc3cnn(C)c3)C3CCCCC3)sc12` the “Percent Effect” value was -14.1%. With `CC(C)NC(=O)CN(C)CC(=O)/N=c1/cc[nH]n1C(C)C1CC1` (stereo not drawn) the “Percent Effect” value was -11.27%. `COc1ccc2c(c1)OCC(Cc1ccc(N)cn1)C2` (stereo not drawn) was tested, and the “Percent Effect” value was -6.73%. With `Cn1c(CS(=O)(=O)c2ccc(Cl)cc2)cc(=O)n(C)c1=O` the “Percent Effect” value was 2.461%. For `CC(C)N1c2sc(-c3ccccc3)nc2CC1C(=O)NC1CCCC1` (stereo not drawn), the “Percent Effect” value was 22.35%. With `COC(C)(C)C(=O)N1Cc2cnc(C(C)(C)C)nc2C1` the “Percent Effect” value was 5.24%. In the case of `Cc1ccc(NC2CCN(C(=O)COCC3CC3)CC2)nn1`, the “Percent Effect” value is reported as 115.7%. `CC(C)c1nc(/C=C/c2cnn(-c3ccccc3)c2)ncc1C(=O)O` was tested, and the “Percent Effect” value was -2.711%. With `O=C(Nc1cc(F)ccc1OCC1CCCO1)c1ccc(O)nc1` (stereo not drawn) the “Percent Effect” value was 10.58%. `N#Cc1ccccc1OCCN1CCCC1Cn1cccn1` (stereo not drawn) was tested, and the “Percent Effect” value was 7.756%. In the case of `O=C(c1cccnc1)N1CCCC(c2cc(C(F)F)n3ncnc3n2)C1` (stereo not drawn), the “Percent Effect” value is reported as 1.815%. `CSCc1ccc(C(=O)N2CCN(CC(C)O)CC2)cc1` (stereo not drawn) was tested, and the “Percent Effect” value was 99.74%. `Cc1cnc(N2CCO[C@@H]3CC(COCc4cccnc4)C[C@H]32)nc1.O=C(O)C(F)(F)F.O=C(O)C(F)(F)F` (stereo partly drawn) was tested, and the “Percent Effect” value was 79.55%. In the case of `Cc1nnc([C@H]2C[C@H]3OCC[C@H]3N(S(=O)(=O)C3CC3)C2)o1`, the “Percent Effect” value is reported as 7.121%. In the case of `CNc1cc2c(nn1)CCN(C(=O)c1cc(F)cc(F)c1)C2`, the “Percent Effect” value is reported as 8.008%. For `COc1ccsc1C(=O)NCCNc1ccccc1`, the “Percent Effect” value was -8.97%. For `CCc1nc(CN2CCCC(NCc3nc4cccnc4[nH]3)C2)no1` (stereo not drawn), the “Percent Effect” value was -2.824%. In the case of `Cc1noc(C)c1-c1cccc(CC2CCN(C(=O)CN)C2)n1` (stereo not drawn), the “Percent Effect” value is reported as 128.9%. In the case of `COCc1ccccc1C(=O)N1CCn2c(nnc2C(C)C)C1`, the “Percent Effect” value is reported as 6.004%. With `CS(=O)(=O)NC1CCN(C(=O)CCn2cccn2)CC1` the “Percent Effect” value was -7.028%. `COc1cccc(CNc2nnc(C(C)(C)C)o2)c1OC` was tested, and the “Percent Effect” value was 92.71%. In the case of `Fc1cccc(CNCC2Cn3nncc3CO2)c1` (stereo not drawn), the “Percent Effect” value is reported as -13.19%. For `O=C1CCCCN1Cc1cccc(NC(=O)N2CCSCC2)c1`, the “Percent Effect” value was 7.58%. `Cc1noc(CCCC(=O)N(CCC(=O)O)Cc2ccc(F)c(F)c2)n1` was tested, and the “Percent Effect” value was 101.8%. In the case of `CN(Cc1ccncc1)Cc1nccn1Cc1ccccc1`, the “Percent Effect” value is reported as 10.06%. In the case of `Cc1ccn(-c2ccccc2NCc2ncc[nH]2)n1`, the “Percent Effect” value is reported as -9.69%. In the case of `COc1cccc(CC(=O)N2CCN(c3cccc(C)c3)C(C)C2)c1` (stereo not drawn), the “Percent Effect” value is reported as 0.04468%. With `Cc1nccn1-c1cc(CNS(=O)(=O)N2CCCC(C)C2)ccn1` (stereo not drawn) the “Percent Effect” value was 1.62%. With `Cc1nc(N(C)C)nc2c1COCC21CCN(C(=O)C2CC2)C1` (stereo not drawn) the “Percent Effect” value was 112%.
